About 79,000 compounds went through this panel and 15% of them were active in at least one assay; those are over-represented in the sample as a whole. Activity calls are given as the source filed them. Rule as the data show it: active = growth inhibition above about 70%; inactive = the rest.
Assay: NCI Yeast Anticancer Drug Screen. Data for the wt1 strain (AID 149);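 also: 0% = growth of vehicle-treated wt1 cultures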
Conditions: S. cerevisiae wt1 strain (SPY 50644) growth inhibition, active compounds read high
Experimental: Growth inhibition of yeast strains with defined genetic alterations is measured as a screen for potential anti-cancer activity. Selected strains with alterations in DNA damage repair or cell cycle control were exposed to compounds and growth inhibition was measured relative to vehicle treated controls. The strain used in this assay is wt1

Cc1cccc2c1C1c3c(C)cccc3C(CC(=O)O)CC1CC2 (stereo not given)
growth inhibition (at 1.2 µM): 2% (inactive)
growth inhibition (at 3.7 µM): 77% (active)
growth inhibition (at 11.0 µM): 98% (active)
growth inhibition (at 33.0 µM): 96% (active)
growth inhibition (at 100.0 µM): 92% (active)

CCN(CC)CCNc1ccc(C)c2sc3ccc(O)cc3c(=O)c12
growth inhibition (at 1.2 µM): -7% (inactive)
growth inhibition (at 3.7 µM): -10% (inactive)
growth inhibition (at 11.0 µM): 8% (inactive)
growth inhibition (at 33.0 µM): 79% (active)
growth inhibition (at 100.0 µM): 99% (active)

NCCCSc1ccccc1
growth inhibition (at 1.2 µM): -2% (inactive)
growth inhibition (at 3.7 µM): -4% (inactive)
growth inhibition (at 11.0 µM): -2% (inactive)
growth inhibition (at 33.0 µM): -3% (inactive)
growth inhibition (at 100.0 µM): -3% (inactive)

COC(=O)/C(C#N)=C\NC(=S)C(N)=S
growth inhibition (at 1.2 µM): 8% (inactive)
growth inhibition (at 3.7 µM): 26% (inactive)
growth inhibition (at 11.0 µM): 54% (inactive)
growth inhibition (at 33.0 µM): 99% (active)
growth inhibition (at 100.0 µM): 98% (active)

CC(CN(C)C)C(=O)/C=C/c1ccc(Cl)c(Cl)c1 (stereo not given)
growth inhibition (at 1.2 µM): 4% (inactive)
growth inhibition (at 3.7 µM): 6% (inactive)
growth inhibition (at 11.0 µM): 9% (inactive)
growth inhibition (at 33.0 µM): 24% (inactive)
growth inhibition (at 100.0 µM): 85% (active)

Cc1ccc(S(=O)(=O)N/N=C/C(Br)=C(/Br)C(=O)O)cc1
growth inhibition (at 1.2 µM): 29% (inactive)
growth inhibition (at 3.7 µM): 28% (inactive)
growth inhibition (at 11.0 µM): 43% (inactive)
growth inhibition (at 33.0 µM): 91% (active)
growth inhibition (at 100.0 µM): 41% (inactive)

CCOP(=O)(OCC)/C(C#N)=C/c1cccc(Oc2ccccc2)c1
growth inhibition (at 1.2 µM): -13% (inactive)
growth inhibition (at 3.7 µM): -26% (inactive)
growth inhibition (at 11.0 µM): 56% (inactive)
growth inhibition (at 33.0 µM): 96% (active)
growth inhibition (at 100.0 µM): 97% (active)

CN(C)CCCn1c2c3ccccc3ccc2c2oc(=O)c3ccccc3c21
growth inhibition (at 1.2 µM): -10% (inactive)
growth inhibition (at 3.7 µM): -7% (inactive)
growth inhibition (at 11.0 µM): 26% (inactive)
growth inhibition (at 33.0 µM): 84% (active)
growth inhibition (at 100.0 µM): 97% (active)
